From PubChem BioAssay
Sampled rows, rich in hits. Any-hit rate of the full collection: about 4.8%.
NALP1 inh = NALP1 inhibition. inhibition, % at 10 µM. 280,000 compounds, 0.61% hits. AID 2071. S. cerevisiae NALP1/ASC/caspase-1 growth, X-gal OD620, 72 h; in the data active = inhibition mostly above about 24%, no sharp cut-off; inactive = mostly below about 32%
SKKanGAS inh = SKKanGAS growth inhibition. S. pyogenes SKKanGAS, kanamycin growth, BacTiter-Glo, 6 h. inhibition, % at 7.5 µM. 300,000 compounds, 1.3% hits;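 active = mean replicate score, as percent of positive control median, at least 50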;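 note: strain carries kanamycin resistance gene driven by streptokinase promoter and grows in 40 µg/ml kanamycin; loss of luminescence reflects streptokinase promoter inhibition or plain growth inhibition; 0% = median of DMSO wells and 100% = positive control at its reference dose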
tim10-1 inh = inhibits growth of tim10-1 mutant yeast | AID 463190 | S. cerevisiae tim10-1 ts strain growth, BacTiter-Glo, 24 h | inhibition, % at 20 µM | 330,000 compounds, 2.2% hits;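 active = inhibition of at least 40%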;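 note: mutant grown at 25 °C; 0% = DMSO wells with yeast and 100% = wells holding no yeast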
TIM10 inh = inhibits growth of TIM10 yeast strain. 330,000 compounds, 1.4% hits. inhibition, % at 10 µM. S. cerevisiae TIM10 strain growth, BacTiter-Glo luminescence, 24 h;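 active = inhibition of 40% or more at the single tested concentration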;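 note: wild-type TIM10 isogenic control strain grown at permissive 25 °C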
tim23-1 inh = inhibits growth of tim23-1 mutant yeast; 330,000 compounds, 1.3% hits; inhibition, % at 20 µM; AID 463212; S. cerevisiae tim23-1 growth, BacTiter-Glo luminescence, 24 h;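 active = growth inhibition of the mutant yeast at or above 50%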;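 note: temperature-sensitive mutant grown at 25 °C; plate controls were DMSO-treated mutant yeast for no effect and medium wells lacking yeast for full effect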
PfHsp90 set2 = reduces growth (ATP signal) of yeast expressing P. falciparum Hsp90. S. cerevisiae expressing PfHsp90, BacTiter-Glo ATP, 48 h; yeast lacking PDR1 and PDR3 efflux regulators. inhibition, % at 9.4 µM. 310,000 compounds, 0.32% hits. AID 504621;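 active = every replicate shows inhibition above about 80%, whatever the replicate mean, limit read from the data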;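 note: 0% = DMSO neutral controls and 100% = 20 µM radicicol positive controls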
Numbers without * were called inactive; i = inactive; / = no result given.

SMILES | NALP1 inh | SKKanGAS inh | tim10-1 inh | TIM10 inh | tim23-1 inh | PfHsp90 set2
O=C1CC(c2c[nH]c3ccccc23)C(=O)N1c1ccccc1 (stereo not drawn) | 0.0 | 5.3 | 20.9 | 3.7 | 20.3 | 14.1
COc1ccc2oc(C(=O)N3CCN(C/C=C/c4ccccc4)CC3)c(C)c2c1 | / | / | 31.5 | 12.4 | 38.9 | -18.2
Cc1ccc(C(=O)n2c3ccccc3c3ccccc32)cc1 | 5.9 | 67.0* | 0.0 | 4.3 | 21.0 | /
Cc1ccc(NC(=O)CN(C)C(=O)COc2cccc3cccnc23)cc1 | 63.8* | 3.0 | 10.8 | 5.1 | 5.2 | 14.4
C=CCSc1nnc(NC(=O)COc2ccccc2)s1 | 13.3 | -9.2 | 8.8 | 17.2 | 1.2 | -17.6
Cc1ccc(C(=O)NC(=S)NNC(=O)COc2ccc([N+](=O)[O-])cc2)cc1 | -7.2 | 82.0* | 0.3 | 24.2 | -4.8 | -15.0
Cc1ccc(C(C)NC(=O)C23CC4CC(CC(C4)C2)C3)cc1 (stereo not drawn) | 5.9 | -0.2 | 32.1 | 6.6 | 18.8 | /
CCOC(=O)/C(C#N)=C/c1ccc(OC)c(OC)c1 | 5.8 | -1.6 | 1.6 | -0.5 | 10.7 | -2.0
COc1ccc(NS(=O)(=O)c2cccc(NC(=O)C34CCC(CC3)C4)c2)cc1 | / | -0.2 | 6.2 | 1.3 | -7.7 | -4.9
O=C(c1ccccc1-c1ncc[nH]1)N1CCCC(Nc2ccc(F)cc2)C1 (stereo not drawn) | 1.9 | 0.5 | 2.7 | 7.0 | 14.3 | 12.7
CCC(CC)NC(=O)c1oc2ccccc2c1COc1ccccc1 | 16.1 | 51.9* | 28.2 | 2.3 | 18.2 | 18.9
Cc1ccc(C(C)C)c(OCC(=O)Nc2ccccc2N2CCN(C)CC2)c1 | 26.8* | -4.1 | 31.7 | 2.5 | 36.7 | 7.7
NC1=NC(=O)/C(=C/c2ccc(Br)cc2)S1 | 5.6 | -5.6 | -28.5 | -6.6 | -10.9 | -14.0
O=C(NNC(=S)NC(=O)c1ccccc1[N+](=O)[O-])c1ccccc1Cl | -9.8 | 1.3 | 16.2 | 14.1 | 13.0 | 4.5
COC(=O)c1ccccc1NC(=O)C/C(C)=N/NC(=O)CC#N | 33.6* | -0.6 | -19.4 | -6.9 | 14.9 | 10.0
FC(F)(F)c1cc(-c2ccccc2)nc(N2CCOCC2)n1 | 10.8 | 13.6 | 11.5 | -5.2 | -7.5 | 33.2
Cc1ccc(NC(=O)c2ccc(C#CC3(O)CCCCC3)cc2)cc1C | 37.7 | 50.5* | 14.0 | 1.7 | 3.1 | /
COc1ccc(CCNC(=O)CSc2nc3[nH]ncc3c(=O)n2-c2ccccc2OC)cc1OC | 34.7* | -0.7 | -1.3 | -0.4 | 2.8 | 0.8
COc1ccccc1/C=C(/C(=O)OCC(=O)Nc1cc(C)ccc1C)c1ccccc1 | -9.8 | 55.4* | 31.2 | 10.6 | 1.7 | -2.0
COc1ccc(NC(=O)C(=O)NNC(=O)C(C)Oc2ccc(Cl)cc2Cl)cc1 (stereo not drawn) | 6.2 | 71.2* | -28.5 | -30.6 | -19.0 | -8.0
CC1CCc2nc3sc4c(c3c(N)c2C1)CCCC4 (stereo not drawn) | 74.1* | 2.6 | 6.8 | 20.2 | 31.6 | 10.1
Cc1ccc(OC/C(O)=C(\C#N)c2nc3ccccc3s2)cc1 | 22.1 | 56.8* | -4.3 | 9.9 | -0.1 | 8.9
O=C(CN1CCOCC1)Nc1ccccc1NC(=O)C1CCN(c2ncccn2)CC1 | -5.7 | -0.2 | -4.2 | -9.4 | 0.0 | 1.3
CC1=CC(C)(C)N(C(=O)c2ccccc2)c2ccccc21 | -1.3 | 10.6 | 29.0 | 15.6 | 24.8 | -20.5
CCOC(=O)c1ccc(N2C(=O)CC(N3CCC(O)(c4ccc(Cl)cc4)CC3)C2=O)cc1 (stereo not drawn) | 6.7 | 4.5 | 29.5 | 34.2 | 25.1 | 101.3*
SMILES | NALP1 inh | SKKanGAS inh | tim10-1 inh | TIM10 inh | tim23-1 inh | PfHsp90 set2
CCc1cc(-c2n[nH]c(C)c2Oc2ccc(C(C)C)cc2)c(O)cc1O | -3.1 | 109.3* | 5.8 | 17.6 | -87.6 | /
Cc1cc(C)c(C)c(S(=O)(=O)N2CCC(C(=O)NNC(=O)c3ccccc3O)CC2)c1C | / | 60.8* | 10.5 | -7.6 | 18.5 | -6.6
Cc1ccc(NC(=O)CSc2nnc(N)s2)c([N+](=O)[O-])c1 | -5.3 | 5.1 | 1.9 | -6.2 | 0.5 | 21.3
Fc1ccc(CN2CCN(c3ncccn3)CC2)c(F)c1 | 23.7 | -0.8 | -11.6 | 0.6 | -12.9 | 5.5
Cc1ccc(-c2cc(-c3ccc(F)cc3)nc(N)c2C#N)o1 | 2.7 | 9.3 | 11.5 | 6.4 | 15.2 | -3.9
Cc1c(CC(=O)O)c(=O)oc2c(C)c(OCc3nn[nH]n3)ccc12 | 37.4* | -2.4 | -11.4 | 4.6 | 10.1 | 25.7
COc1cccc(-c2cc(C(=O)Nc3ccc4c(c3)OCCO4)c3ccccc3n2)c1 | 36.6 | 3.3 | / | / | / | /
CC(C)CN1CCCC(N2CCN(c3cccc(Cl)c3)CC2)C1 (stereo not drawn) | 12.8 | -16.7 | -4.5 | 2.7 | -17.7 | 17.2
CCN(CC)S(=O)(=O)c1cccc(C(=O)N[C@H](C(=O)Nc2nc3ccc(F)cc3s2)C(C)C)c1 | 19.9 | 26.0 | 23.3 | -2.4 | 9.5 | -28.3
CCN1CCN(c2ccc(S(=O)(=O)N3CCCC3)cn2)CC1 | -9.5 | -2.6 | 4.1 | 21.4 | 4.2 | /
Cc1nc(N2CCC(C)CC2)c2c(C)c(C(=O)Nc3cccc(C(F)(F)F)c3)sc2n1 | 14.1 | 21.0 | 33.7 | 26.8 | 16.0 | 41.0
CC(C)C(=O)OCCN=C1NS(=O)(=O)c2ccccc21 | -7.3 | 4.0 | 6.0 | 1.7 | 7.2 | 16.4
O=C(Nc1ccccc1-c1nc2ccccc2[nH]1)c1sc2ccccc2c1Cl | 28.3 | 64.2* | 6.5 | -0.1 | 13.7 | /
CC(C)(C)C(=O)C(CO)(Oc1ccc(Cl)cc1)n1cncn1 (stereo not drawn) | 8.2 | 4.3 | -96.9 | -96.0 | i | 88.9*
O=C(CCNS(=O)(=O)c1cccc2nsnc12)NCCC1=CCCCC1 | 4.2 | 0.2 | 11.6 | 10.1 | 18.3 | -3.8
Cc1cccc(NC(=O)C2CC(=O)n3cnnc3S2)c1 (stereo not drawn) | 40.4* | 9.5 | 19.8 | 34.6 | 4.5 | 2.9
FC(F)(F)c1cc(-c2ccccc2)nc(N2CCCCC2)n1 | -6.0 | 84.3* | 8.8 | -8.6 | 9.6 | 17.9
CCN(CC)C(=O)[C@H]1CC(CC(=O)NCCc2ccccn2)C(=O)N2CCc3c([nH]c4ccc(OC)cc34)[C@]12C (stereo partly drawn) | / | / | 2.9 | 2.1 | 34.4 | 13.3
O=C(Nc1nc2ccccc2n1CCN1CCCCC1)c1ccco1 | -0.2 | -4.6 | -15.5 | -3.7 | 1.6 | 2.0
COc1ccc(/C=N/NC(=O)Cc2csc(Nc3cccc(C(F)(F)F)c3)n2)cc1C | 14.5 | 76.8* | 18.2 | 9.2 | 13.6 | -13.9
NC(=O)CN1C(=O)NC2(CCCc3ccccc32)C1=O (stereo not drawn) | 44.9* | -3.2 | -12.6 | -4.9 | -8.9 | -7.0
Nc1c2c(nc3sc4c(c13)CCCCC4)CCCCC2 | 63.8* | -1.6 | 18.8 | 9.3 | 29.1 | -5.0
CC(C)(O)c1[nH]c2cc(F)ccc2c1C(C)(C)O | 4.2 | 89.9* | / | / | / | 9.4
O=C(O)c1cccc(N/C(=N\S(=O)(=O)c2ccccc2)c2ccccc2)c1 | -8.1 | 9.9 | 2.8 | 14.0 | -11.3 | 3.9
COc1ccc(NC(=O)C2C3CCC(O3)C2C(=O)O)c(C)c1 (stereo not drawn) | 5.2 | 8.9 | 7.7 | -7.6 | 10.2 | 1.4
